{"source": "the supplement of paper PMC12024424", "note": "Where a name gives a salt, the structure may show the parent alone."}
{"system": "Staphylococcus aureus Sa2 (MRSA, cystic fibrosis isolate)", "experiment": "growth reduction vs untreated control (viable cell count); higher = stronger antibacterial activity; extreme values may be limits of the assay", "details": "0.1 mM; 24 h", "description": "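Single-dose screen of the MedChem Express Drug Repurposing Library (0.1 mM, 1% DMSO) against planktonic MRSA S. aureus Sa2 (CF isolate) in TSB in 96-well plates, 37 °C aerobic, 24 h. Assays were run in triplicate and repeated twice.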", "units": {"growth reduction": "%"}}
{"smiles": "O=C(c1ccc(F)c(F)c1Nc1ccc(I)cc1F)N1CC(O)([C@@H]2CCCCN2)C1", "note": "[Cobimetinib]", "growth reduction": 100}
{"smiles": "Cc1ccc(Sc2ccccc2N2CCNCC2)c(C)c1", "note": "[Vortioxetine]", "growth reduction": 100}
{"smiles": "O=c1[nH]c(=O)n([C@H]2C[C@H](O)[C@@H](CO)O2)cc1/C=C/Br", "note": "[Brivudine]", "growth reduction": 100}
{"smiles": "OCCN1CCN(CCCN2c3ccccc3Sc3ccc(Cl)cc32)CC1", "note": "[Perphenazine]", "growth reduction": 100}
{"smiles": "CCCCCOc1ccccc1/C(=C\\SC)n1ccnc1", "note": "[Neticonazole (hydrochloride)]", "growth reduction": 100}
{"smiles": "CCN(CC)CCOc1ccc(C(=C(Cl)c2ccccc2)c2ccccc2)cc1", "note": "[Clomiphene (citrate)]", "growth reduction": 100}
{"smiles": "Cc1ccc(C(=O)N(CCCN)[C@@H](c2oc3cc(Cl)ccc3c(=O)c2Cc2ccccc2)C(C)C)cc1", "growth reduction": 100}
{"smiles": "CSc1ccc2c(c1)N(CCC1CCCCN1C)c1ccccc1S2", "note": "(stereo not given) [Thioridazine (hydrochloride)]", "growth reduction": 100}
{"smiles": "NC(=O)N1c2ccccc2C[C@H](O)c2ccccc21", "note": "[Eslicarbazepine]", "growth reduction": 94}
{"smiles": "CCCCc1oc2ccc(NS(C)(=O)=O)cc2c1C(=O)c1ccc(OCCCN(CCCC)CCCC)cc1", "note": "[Dronedarone (Hydrochloride)]", "growth reduction": 100}
{"smiles": "COc1cc2c(Nc3ccc(Cl)c(Cl)c3F)ncnc2cc1OC[C@@H]1C[C@@H]2CN(C)C[C@@H]2C1", "note": "[Tesevatinib]", "growth reduction": 100}
{"smiles": "Cc1cc2c(F)c(Oc3ncnn4cc(OC[C@@H](C)OC(=O)[C@H](C)N)c(C)c34)ccc2[nH]1", "note": "[Brivanib (alaninate)]", "growth reduction": 100}
{"smiles": "CC(=O)O[C@]1(C(C)=O)CC[C@H]2[C@@H]3C=C(C)C4=CC(=O)CC[C@]4(C)[C@H]3CC[C@@]21C", "note": "[Megestrol acetate]", "growth reduction": 91}
{"smiles": "C=CC(=O)Nc1cc(Nc2nccc(-c3cn(C)c4ccccc34)n2)c(OC)cc1N(C)CCN(C)C", "note": "[Osimertinib mesylate]", "growth reduction": 100}
{"smiles": "C[C@H]1CNCCCN1S(=O)(=O)c1cccc2cncc(F)c12", "note": "[Ripasudil]", "growth reduction": 100}
{"smiles": "Cc1ccc(C#Cc2ccc(S(=O)(=O)N[C@H](Cc3c[nH]c4ccccc34)C(=O)O)s2)cc1", "growth reduction": 100}
{"smiles": "CN(C(=O)CN(CCO)CC(=O)N(C)C(C)(C)Cc1ccccc1)C(C)(C)Cc1ccccc1", "note": "[Oxethazaine]", "growth reduction": 100}
{"smiles": "NC(N)=NC(=O)c1nc(Cl)c(N2CCCCCC2)nc1N", "note": "[5-(N,N-Hexamethylene)-amiloride]", "growth reduction": 100}
{"smiles": "C#C[C@]1(O)CC[C@H]2[C@@H]3CCc4cc(OC)ccc4[C@H]3CC[C@@]21C", "note": "[Mestranol]", "growth reduction": 93}
{"smiles": "CC(C)c1cc(Oc2c(Br)cc(NC(=O)CC(=O)O)cc2Br)ccc1O", "note": "[Eprotirome]", "growth reduction": 100}
{"smiles": "COc1cccc(-c2ccc(NC(=O)C3=C(C(=O)O)CCC3)c(F)c2)c1", "note": "[Vidofludimus]", "growth reduction": 99}
{"smiles": "CO[C@@H](Cc1ccc(OCCc2nc(-c3ccccc3)oc2C)c2ccsc12)C(=O)O", "note": "[Aleglitazar]", "growth reduction": 90}
{"smiles": "C[C@@H]1CCc2ncc(F)cc2[C@H]2CCCN2c2ccn3ncc(c3n2)C(=O)N1", "note": "[Selitrectinib]", "growth reduction": 97}
{"smiles": "N=C(N)c1ccc(OCCCCCOc2ccc(C(=N)N)cc2)cc1", "note": "[Pentamidine (isethionate)]", "growth reduction": 100}
{"smiles": "CC/C(=C(\\c1ccccc1)c1ccc(OCCN(C)C)cc1)c1ccccc1", "note": "[Tamoxifen (Citrate)]", "growth reduction": 100}
{"smiles": "COc1cc2c(Oc3ccc(NC(=O)C4(C(=O)Nc5ccc(F)cc5)CC4)cc3F)ccnc2cc1OCCCN1CCOCC1", "note": "[Foretinib]", "growth reduction": 99}
{"smiles": "O=c1ccc2ccc(O)c(O)c2o1", "note": "[Daphnetin]", "growth reduction": 98}
{"smiles": "O=C(O)c1ccc2c(c1)CCCC(c1ccc(Cl)cc1Cl)=C2c1ccc(O[C@H]2CCN(CCCF)C2)cc1", "growth reduction": 100}
{"smiles": "OCCN1CCN(CC/C=C2/c3ccccc3Sc3ccc(Cl)cc32)CC1", "note": "[Zuclopenthixol]", "growth reduction": 100}
{"smiles": "C=C[C@@H]1C[C@]1(NC(=O)[C@@H]1C[C@@H](Oc2ncc(OC)c3ccc(Cl)cc23)CN1C(=O)[C@@H](NC(=O)OC(C)(C)C)C(C)(C)C)C(=O)NS(=O)(=O)C1CC1", "note": "[Asunaprevir]", "growth reduction": 100}
{"smiles": "CCCCCCCCCCCCCCCCCCOP(=O)([O-])OC1CC[N+](C)(C)CC1", "note": "[Perifosine]", "growth reduction": 100}
{"smiles": "CC(C)(C)Cn1c(N)nc2ccc(-c3[nH]c(C(C)(C)C)nc3-c3ccc(F)cc3)nc21", "note": "[Ralimetinib dimesylate]", "growth reduction": 97}
{"smiles": "C=CC(=O)Nc1cc(Nc2nccc(-c3cn(C4CC4)c4ccccc34)n2)c(OC)cc1N(C)CCN(C)C", "note": "[Almonertinib (hydrochloride)]", "growth reduction": 100}
{"smiles": "CC1(C)CC[C@]2(NC(=O)C(C)(F)F)CC[C@]3(C)[C@H](C(=O)C=C4[C@@]5(C)C=C(C#N)C(=O)C(C)(C)[C@@H]5CC[C@]43C)[C@@H]2C1", "note": "[Omaveloxolone]", "growth reduction": 100}
{"smiles": "Cc1ccc(-c2cc(C(F)(F)F)nn2-c2ccc(S(N)(=O)=O)cc2)cc1", "note": "[Celecoxib]", "growth reduction": 90}
{"smiles": "COc1cccc(OC)c1-c1cc(C(=O)NC2(C(=O)O)C3CC4CC(C3)CC2C4)nn1-c1ccnc2cc(Cl)ccc12", "note": "(stereo not given) [Meclinertant]", "growth reduction": 100}
{"smiles": "CC(OC(=O)NCC1(CC(=O)O)CCCCC1)OC(=O)C(C)C", "note": "(stereo not given) [Gabapentin enacarbil]", "growth reduction": 93}
{"smiles": "CCN(CC)CCNC(=O)c1c(C)[nH]c(/C=C2\\C(=O)Nc3ccc(-c4csc(-c5ccccc5)n4)cc32)c1C", "note": "[Amcasertib]", "growth reduction": 100}
{"smiles": "CC1(C)CCC(C)(C)c2cc(NC(=O)c3ccc(C(=O)O)cc3)ccc21", "note": "[Tamibarotene]", "growth reduction": 100}
{"smiles": "CN1C(C(=O)Nc2ccccn2)=C(O)c2sc(Cl)cc2S1(=O)=O", "note": "[Lornoxicam]", "growth reduction": 98}
